SENP8 block-1 – blocks human SENP8 cleavage of Nedd8 substrate; Q96LD8; recombinant SENP8, Nedd8 substrate fluorescence; inhibition, % at 20 µM; hit rate 0.64% among 360,000; AID 602440; in the data active = inhibition mostly above about 40%, no sharp cut-off; inactive = mostly below about 27%
Target sequence (Q96LD8 whole entry, looked up): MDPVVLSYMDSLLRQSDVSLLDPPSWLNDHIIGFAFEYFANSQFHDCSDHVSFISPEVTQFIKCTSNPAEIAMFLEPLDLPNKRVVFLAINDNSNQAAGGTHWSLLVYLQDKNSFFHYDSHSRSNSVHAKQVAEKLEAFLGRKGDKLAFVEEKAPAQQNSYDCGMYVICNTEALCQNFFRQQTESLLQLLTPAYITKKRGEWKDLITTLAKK
SENP7 block – inhibitors of human SENP7 protease; inhibition, % at 5 µM; Q9BQF6; hit rate 1.5% among 330,000; AID 434973; recombinant SENP7, Z-RLRGG-aminoluciferin luminescence, 40 min;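 active = inhibition above about 50% at the single test dose, limit read from the data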;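 note: plate controls were DMSO with enzyme for no effect and no enzyme buffer wells for full effect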
HSP90 inh – inhibitors of HSP90 luciferase refolding in rabbit reticulocyte lysate | luciferase refolding luminescence, 3 h | inhibition, % at 5.6 µM | hit rate 0.91% among 290,000;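 active = inhibition above the screen-wide mean plus 3 SD, computed separately per campaign, cut at about 16% in these data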;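 note: 0% = DMSO wells and 100% = 60 µM geldanamycin wells; inhibitors lower the luminescence because luciferase stays unfolded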
SENP6 inh – SENP6 protease inhibition; hit rate 1.8% among 330,000; inhibition, % at 10 µM; Recombinant SENP6 catalytic domain, aminoluciferin luminescence; AID 2599;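 active = inhibition above about 50% at the single tested dose, limit read from the data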;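 note: plate controls were DMSO wells with enzyme for no effect and DMSO wells lacking enzyme for full effect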
SENP8 block-2 – SENP8 protease inhibition. Q96LD8. purified SENP8, Z-RLRGG-aminoluciferin cleavage, luminescence. inhibition, % at 10 µM. hit rate 1.2% among 330,000; in the data active = inhibition above about 50%
SENP8 confirm – human SENP8 inhibition, confirmed | shares compounds with SENP7 block | Recombinant SENP8, Z-RLRGG-aminoluciferin luminescence, 60 min | inhibition, % at 12.5 µM | hit rate 40% among 6,200;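 active = mean inhibition across replicates above about 50%, limit read from the data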
SENP6 conf – human SENP6 inhibition, confirmed; shares compounds with SENP7 block; recombinant SENP6, Z-RLRGG-aminoluciferin luminescence; inhibition, % at 12.5 µM; hit rate 58% among 6,200; AID 488915
SENP7 confirm – confirmation of human SENP7 protease inhibitors. inhibition, % at 12.5 µM. recombinant SENP7, Z-RLRGG-aminoluciferin luminescence, 40 min. shares compounds with SENP7 block. hit rate 69% among 6,200
Casp3 SENP sel – selectivity test for SENP inhibitors: human caspase-3 inhibition. AID 488918. purified caspase-3, Z-DEVD-aminoluciferin luminescence, 60 min. shares compounds with SENP7 block. hit rate 60% among 6,200. inhibition, % at 12.5 µM;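 active = mean inhibition above about 50%, limit read from the data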;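 note: plate controls were enzyme with DMSO for no effect and wells without caspase-3 for full effect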
Target sequence (P42574 28-227 limits assumed): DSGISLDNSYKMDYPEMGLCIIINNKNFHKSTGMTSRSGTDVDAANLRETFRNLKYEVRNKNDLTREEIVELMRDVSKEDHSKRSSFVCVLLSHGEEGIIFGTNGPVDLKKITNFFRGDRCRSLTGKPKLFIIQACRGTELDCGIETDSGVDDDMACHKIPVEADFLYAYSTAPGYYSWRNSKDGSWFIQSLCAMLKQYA
SENP luc ctr – counter-screen for SENP inhibitors: luminescence interference; hit rate 39% among 6,200; shares compounds with SENP7 block; Pre-incubated SENP8/Z-RLRGG-aminoluciferin, luciferase luminescence interference; inhibition, % at 12.5 µM;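 active = mean inhibition above about 50% when retested at one dose, limit read from the data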;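 note: plate controls were DMSO wells with completed reaction for no effect and substrate without enzyme for full effect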
Starred values were filed as active, the others as inactive; / = no result given. In the library only some 2.8% were active in any assay of this set; here they are far more common.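 Rule for the calls, unless noted: active = mean inhibition above about 50% in the one-dose retest (limit read from the data); inactive = the rest.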

SMILES	SENP8 block-1	SENP7 block	HSP90 inh	SENP6 inh	SENP8 block-2	SENP8 confirm	SENP6 conf	SENP7 confirm	Casp3 SENP sel	SENP luc ctr
O=C(c1ccccc1)c1cnc(-c2ccccc2)s1	6	96*	0	93*	89*	54*	50	73*	62*	20
Cc1cc2ncn(S(=O)(=O)c3ccc(S(N)(=O)=O)cc3)c2cc1C	5	/	/	/	/	/	/	/	/	/
Cc1c(C(=O)Nc2cccc([N+](=O)[O-])c2)csc1-c1ccccc1	25	97*	-2	72*	2	32	27	45	76*	52*
O=C(CC(SCc1ccco1)c1ccc(O)cc1)c1cccs1 (stereo unspecified)	-4	58*	3	89*	88*	93*	91*	95*	46	87*
C=CCNC(=O)c1ccc(NC(=O)C2=CSCCO2)cc1	4	77*	17*	73*	69*	74*	72*	93*	90*	73*
COc1ccc(NC(=O)CC2Nc3cccc4cccc(c34)NC2=O)cc1 (stereo unspecified)	-64	67*	2	93*	59*	3	4	12	8	2
CC(C)(C)c1ccc(C(=O)NNc2cc(N3CCOCC3)nc(N3CCOCC3)n2)cc1	10	31	-2	45	3	/	/	/	/	/
Cc1ccc(NC(=S)NNC(=S)Nc2cccc(C(F)(F)F)c2)cc1	4	9	0	-88	-13	/	/	/	/	/
O=c1ccc(-c2ccc([N+](=O)[O-])cc2)nn1-c1ccccc1	11	1	-2	-12	3	/	/	/	/	/
O=C(Nc1ccc2c(c1)OCCO2)c1ccc2ccccc2n1	-4	65*	1	18	54*	-4	66*	90*	56*	33
O=C(O)CSCC(=O)NCc1csc2ccc(Cl)cc12	17	-3	3	-3	1	/	/	/	/	/
Cc1ccc(-n2nnc(-c3cccnc3Cl)n2)cc1	12	76*	10	74*	52*	36	52*	42	38	17
O=C(O)c1ccc2cc(-c3ccccc3)[nH]c2c1	-454	100*	/	95*	97*	7	101*	104*	48	50*
CC(=O)c1sc(NC(=O)c2ccccc2C)nc1C	6	82*	0	79*	67*	40	67*	93*	90*	52*
CC(=O)c1ccc(NC(=O)CSc2nnc(NC(=O)c3ccco3)s2)cc1	-23	47	-4	55*	55*	9	10	15	13	7
O=C(O/N=C1\CCCc2ccccc21)c1cccs1	5	91*	-1	88*	86*	-24	94*	101*	90*	33
O=C1C(Cl)=C(N2CCC(C(=O)O)CC2)C(=O)c2ccccc21	-30	39	10	63*	28	56*	71*	15	-1	-4
O=[N+]([O-])c1ccc(O)c(C=Nc2cccc3ncccc23)c1	2	42	6	90*	75*	2	2	-2	2	-1
Cc1cc(C(=O)COC(=O)c2ccc(Br)o2)c(C)n1Cc1ccco1	/	-7	5	-16	-3	/	/	/	/	/
O=C(Nc1ccc(-c2nc3ccccc3[nH]2)cc1)c1ccco1	-69	86*	0	91*	84*	87*	87*	96*	88*	65*
CSc1nc2ccccc2n1C(=O)NC1CCCCC1	22	-3	4	-21	-9	/	/	/	/	/
COC(=O)c1cc(C)sc1NC(=O)CCc1ccccc1	6	8	1	-7	-3	/	/	/	/	/
Cc1cccc2cc(C(c3nnnn3CC3CCCO3)N3CCc4ccccc4C3)c(=O)[nH]c12 (stereo unspecified)	/	49	-4	67*	38	-1	27	6	9	3

Screening data as filed in PubChem.
